The source of these data is PubChem BioAssay (NCI).

Compounds without any hit were thinned out: in the full panel of roughly 83,000, 20% have a hit.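 In brief: 96-well plates, 48 h treatment, single concentration, percent growth endpoint.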 Values without a mark were called inactive. The source made the active and inactive calls.

This experiment relates to COLO 205 colon. Put plainly: NCI-60 one-dose screen, 48 h (100 = growth as untreated, 0 = no growth, -100 = all killed). The settings on record: 10 µM unless noted. As for the experimental part:
Cells are grown in 96 well plates and exposed to the test compound for 48 hours. Compounds are tested at a single concentration, which is 10^-5 M for most compounds. The reported endpoint is percent growth (GI% or GIPRCNT), where numbers from 0 - 100% represent growth inhibition, and numbers from -100% - 0 represent cell death. For example, a value of 40 represents 60% growth inhibition. A value of 0 means no net growth occurred over the course of the experiment. A value of -40 indicates 40% of cells at the beginning of the experiment died by the end of the experiment. A value of -100 means all cells are dead at the end of the experiment.
NCI-60 Human Tumor Cell Lines Screen was performed using the standard one-dose NCI protocol, which is described in more detail at https://dtp.cancer.gov/discovery_development/nci-60/default.htm.
Compounds with GIPRCNT values below 10 were considered active. Activity score was based on GIPRCNT using the following formula: […]
Score is 0 for GIPRCNT values of 100 or above, 50 for GIPRCNT values of 0, and 100 for GIPRCNT values of -100.
As for `CC(=O)c1c(C)nc(SCC(=O)Nc2cccc(O)c2)n1-c1ccc(Cl)cc1`, the growth is 118%.

Regarding `Cc1nc2sc(C(=O)Nc3ccc(Br)cc3)c(N)c2cc1C(O)c1ccccc1` (stereo not given), the growth was 64.5%.

Regarding `O=C(CN1CCOCC1)Nc1nc(-c2cc3ccccc3oc2=O)cs1`, the growth is 120%.

Turning to `c1ccc([P+](c2ccccc2)(c2ccccc2)c2ccc3c4ccc([P+](c5ccccc5)(c5ccccc5)c5ccccc5)c5cccc(c6cccc2c63)c54)cc1`, the growth was 1.4% (active).

For the molecule `COC(=O)c1cc(N=C2NC(=O)/C(=C/C=C/c3ccccc3)S2)ccc1O`, the growth is 9.95% (active).

Turning to `CCCCC1=C(P(=O)(O)O)N[C@H](C(=O)O)CS1`, the growth is 108%.

Consider `COC(=O)Nc1nc2ccc(S(=O)c3ccccc3)cc2[nH]1` (stereo not given), for which the growth is 67.5%.

As to `O=C(c1ccccc1)c1ccc(C2CCCCC2)cc1`, the growth is 101%.

For `Cn1cc(C(=O)c2nc(-c3c[nH]c4ccccc34)no2)c2cc(F)ccc21`, the growth was 34.7%.

As to `CCOC(=O)c1c(NC(=O)c2ccc(Cl)cc2)sc2c(CN(C)C)c(O)ccc12`, the growth is 5.48% (active).

For the molecule `Cc1cccc(/C=C/c2c(C(=O)/C=C/c3ccccc3)c(C)nc3ccccc23)c1`, the growth was -61.8% (active).

On to `C=C(C)[C@@H]1CC[C@]2(C(=O)O)CC[C@]3(C)[C@H](CC[C@@H]4[C@@]5(C)CCC(NC(=O)c6cccc(OC(C)=O)c6OC(C)=O)C(C)(C)[C@@H]5CC[C@]43C)[C@@H]12` (stereo not given in full), for which the growth was -11.3% (active).

On to `O=C1NC(=C(Cl)Cl)/C(=N\S(=O)(=O)NCc2ccccc2)N1`, for which the growth is 121%.

As to `COc1ccc(C(C)=O)cc1S(=O)(=O)Nc1c(N)nc(SC)[nH]c1=O`, the growth was 101%.

On to `Cc1csc(Nc2nc(-c3ccccn3)nc(C(Cl)(Cl)Cl)n2)n1`, for which the growth was 92%.

Turning to `Cc1cc(N2CCCCC2)cc(C)c1-c1csc(NC(=O)c2ccncc2)n1`, the growth is 60.6%.

For `O=C1C(Cl)=C(Nc2ccc(S(=O)(=O)N3CCOCC3)cc2)C(=O)c2ccccc21`, the growth was 104%.

Take `Cc1ccc(-c2nc(N3CCCNCC3)c3oc(-c4ccccc4)nc3n2)cc1`: the growth was -80.9% (active).

Regarding `N=C(N)c1ccc(-c2ccc(-c3ccc(Cl)c(Cl)c3)s2)nc1`, the growth is -40.5% (active).

`CC(=O)O[C@@H]1C[C@]2(C(C)C)O[C@@]1(C)[C@@H]1CCC(C)=C1[C@@H]2OC(=O)/C=C/c1ccccc1`: the growth was 94.1%.

Take `COc1cc(NS(=O)(=O)c2ccc(-c3cnc(C4CC4)o3)cc2)ccc1F`: the growth was 3.71% (active).

Consider `O=C(Nc1ccc(OS(=O)(=O)c2ccc(F)cc2)cc1)C1CCCCCC1`, for which the growth is 64.6%.

Take `COC(=O)[C@@H](CCCCNC(=O)[C@]12CCC(C)(C)C[C@@H]1C1=CC[C@@H]3[C@@]4(C)C/C(=C/c5ccco5)C(=O)C(C)(C)[C@@H]4CC[C@@]3(C)[C@]1(C)CC2)NC(=O)[C@]12CCC(C)(C)C[C@@H]1C1=CC[C@@H]3[C@@]4(C)C/C(=C/c5ccco5)C(=O)C(C)(C)[C@@H]4CC[C@@]3(C)[C@]1(C)CC2`: the growth is 120%.

Consider `Cc1[nH]c(C(=O)Nc2ccccc2OC2CCNCC2)c(Cl)c1Cl`, for which the growth was -9.94% (active).

Regarding `Cc1ccc2c(n1)C(=O)C(Br)=C(C1CCCC1)C2=O`, the growth was 52%.

`CC1CN(S(=O)(=O)c2oc(-c3ccc(Cl)cc3)nc2C#N)CC(C)O1` (stereo not given): the growth was 2.95% (active).

As for `CSc1nc2ncc([N+](=O)[O-])c(=O)n2[nH]1`, the growth is 119%.

As to `NS(=O)(=O)c1ccccc1NC(=O)Nc1nc2ccccc2s1`, the growth is 109%.

As to `CC/C=C\C[C@H](O)C/C=C1/C(=O)C=C[C@@H]1C/C=C\CCCC(=O)N(C)C`, the growth was -58.6% (active).

Turning to `N#Cc1c(-c2ccc(Cl)cc2)c(C#N)c2c(C#N)c(N)nn2c1N`, the growth was 95.2%.

On to `NC(=O)c1c(NC(=O)c2ccc3ccccc3c2)sc2c1CCC(=O)C2`, for which the growth was 58.4%.

In the case of `COc1ccc(Cc2cnc(NC(=O)c3cc(C)oc3C)s2)cc1`, the growth is 42.9%.

Regarding `O=C(N(c1ccccc1)c1ccccc1)n1cc(I)c2nc(Cl)nc(Cl)c21`, the growth is 79.4%.

For the molecule `COc1ccc(/C=C(\C#N)n2nnc3cc(Cl)ccc32)cc1`, the growth is -13.2% (active).

As for `Nc1cc(C(=O)NC[C@H]2CN(c3ccc(N4CCC(C(=O)O)CC4)cc3)C(=O)O2)ccc1Cl`, the growth was 104%.

For `CCC(C)(C)C(=O)O[C@H]1C[C@@H](C)C=C2C=C[C@H](C)[C@H](CC[C@@H]3CC(SCCN)CC(=O)O3)[C@H]21` (stereo not given in full), the growth was 82.8%.

In the case of `O=C(Nc1cccc(-c2ccc(Cl)c(C(F)(F)F)c2)c1)C1CCN(Cc2cccc3cccnc23)CC1`, the growth is -72.2% (active).

For `CCc1ccccc1-n1c(-c2ccc(OC)cc2)cc(-c2ccc(OC)cc2)c(C#N)c1=O`, the growth was 132%.

Turning to `Nc1ncnc2c1N=C(c1ccc(Br)cc1)CC(c1cccc(Nc3ccnc4cc(C(F)(F)F)ccc34)c1)N2` (stereo not given), the growth was 54.6%.

`COc1cc2ncnc(Nc3ccc(S(=O)(=O)Nc4cc(C)on4)cc3)c2cc1OCCCN1CCN(c2ccc(F)cc2)CC1`: the growth was 105%.
